Data on nine compounds can be found in PubChem BioAssay (Tox21).

Values without a mark were called inactive. Inconclusive results are not listed. The source made the active and inactive calls. Unless noted, calls follow the shape of the dose curve; as a rule, active = well fitted curve in the direction sought with a large enough effect in the repeat runs; inconclusive = weak or mixed curves; inactive = no such curve, though single readings can be large; an effect the other way counts as inactive or inconclusive.

Assay [1] has as its target Luciferin 4-monooxygenase (Photinus pyralis) (UniProt P08659). The assay can be described thus: qHTS assay to identify small molecule inhibitors of firefly luciferase (AID 1224835). Also: nearly all actives have a fitted effect of over 25% in size. Summed up:
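Inhibition of purified Photinus luciferase is measured by luminescence. Substrate levels (D-luciferin, ATP) sit at their KM values. Each compound is tested in a concentration series.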
(In general: qHTS replaces the single test concentration by a dilution series.)

The nature of assay [2]: qHTS assay to identify small molecule agonists of the constitutive androstane receptor (CAR) signaling pathway - cell viability counter screen (AID 1224836). Also: nearly all actives have a fitted effect of over 45% in size. Summed up: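 Counter screen multiplexed with the CAR reporter readout: HepG2 cells co-transfected with hCAR and the CYP2B6-2.2kb construct receive a 15-concentration compound series and 0.75 uM PK11195 (final), then CellTiter-Fluor fluorescence is read after 23 h.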

Assay [3] in a line: qHTS assay to identify small molecule antagonists of the constitutive androstane receptor (CAR) signaling pathway - cell viability counter screen (AID 1224837). Also: nearly all actives have a fitted effect of over 45% in size. The method in brief: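 HepG2 cells stably carrying hCAR and CYP2B6-2.2kb reporter, stimulated with 50 nM CITCO and compounds at 15 concentrations for 23 h at 37 C. Viability measured by CellTiter-Fluor fluorescence.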

The target of assay [4] is Nuclear receptor subfamily 1 group I member 3 (Homo sapiens) (UniProt Q14994). The assay can be described thus: qHTS assay to identify small molecule antagonists of the constitutive androstane receptor (CAR) signaling pathway (AID 1224838). Also: nearly all actives have a fitted effect of over 40% in size. Summed up:
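HepG2 cells stably carrying hCAR and a CYP2B6-2.2kb luciferase reporter, seeded 4 hrs before compound (15 concentrations). Stimulated with 50 nM CITCO for 24 hr at 37 C. ONE-Glo luminescence read after 30 min at room temperature.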

The target is the same in assay [5]. The assay can be described thus: qHTS assay to identify small molecule agonists of the constitutive androstane receptor (CAR) signaling pathway (AID 1224839). Also: nearly all actives have a fitted effect of over 15% in size. Also: potency is read from the fitted curve at half-maximal effect. The method in brief:
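A 15-concentration quantitative screen uses HepG2 cells co-transfected stably with human CAR and CYP2B6-2.2kb reporter. Treatment lasts 24 h with 0.75 uM PK11195 final present; ONE-Glo luminescence is the signal.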

Assay [6] in a line: qHTS assay to identify small molecule antagonists of the estrogen related receptor signaling pathway with the pleiotropic PPARgamma coactivator (PGC) from Tox21 10K library - cell viability counter screen (AID 1224840; active = well fitted cell-killing curve with a large enough effect in the repeat runs, not every such curve was filed as active; also: nearly all actives have a fitted effect of over 40% in size). The method in brief: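 PGC/ERR cells (2,000/well) plated 6 h, then compound-treated for 17.5 h at 37 C. Viability measured by CellTiter-Fluor fluorescence after 30 min at 37 C, multiplexed with the pathway assay.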

In assay [7] the target is Thyrotropin receptor (Homo sapiens) (UniProt P16473). The assay is described as follows: qHTS assay to identify small molecule agonists of the thyroid stimulating hormone receptor (TSHR) signaling pathway (AID 1224843; calls by dose curve; also: nearly all actives have a fitted effect of over 45% in size). Summed up:
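HEK293 cells stably bearing the thyrotropin receptor were plated at 800 cells/well and challenged with compound (30 min, RT). Accumulated cAMP was quantified via cAMP-d2 competing for cryptate-tagged antibody.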

Assay [8] can be described thus: qHTS assay to identify small molecule agonists of H2AX (AID 1224845; active = well fitted activation curve with a large enough effect in the signal ratio in the repeat runs, not every such curve was filed as active; the % refers to the signal ratio). The method in brief:
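Phospho-H2AX Ser139 measured by HTRF (ex 320 nm; em 665 and 620 nm) after 24 hr antibody incubation. Compounds, 15 concentrations, 0.76% DMSO, were applied to CHO-K1 cells for 3hr at 37C before lysis.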

A short description of assay [9]: qHTS assay to identify small molecule agonists of the hypoxia (HIF-1) signaling pathway (AID 1224846; active = well fitted activation curve with a large enough effect in the signal ratio in the repeat runs, not every such curve was filed as active; the % refers to the signal ratio). Summed up:
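HRE-bla ME-180 beta-lactamase reporter cells in medium with 0.5% dialyzed FBS, pre-incubated 5 h then exposed to compounds 17 h at 37C, 5% CO2; reporter induction read with CCF4-AM FRET substrate.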

A short description of assay [10]: qHTS assay to identify small molecule agonists of H2AX - cell viability counter screen (AID 1224847; calls by dose curve; also: top concentration of the series differs between compounds; nearly all actives have a fitted effect of over 30% in size). Summed up: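 We seed wild-type CHO-K1 cells overnight, treat them for 3 hr at 37C with compounds in 15-concentration series, and quantify remaining viability by CellTiter-Glo luminescence.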
Assay [11] can be described thus: qHTS RealTime-Glo MT Cell Viability Assay in HepG2 cells - 24 hour (AID 1224867). Also: nearly all actives have a fitted effect of over 50% in size. The method in brief:
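Real-time, nonlytic viability: 600 HepG2 cells/well mixed with NanoLuc enzyme plus prosubstrate; 5 h settle, compound (DMSO) added by pintool; luminescence monitored over 40 h at 37 C.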

Assay [12] can be described thus: qHTS RealTime-Glo MT Cell Viability Assay in HEK293 cells - 32 hour (AID 1224868). Also: top concentration of the series differs between compounds; nearly all actives have a fitted effect of over 50% in size. Summed up: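 Cells + reagent dispensed (600 cells/well, HEK293) → 5 h at 37 C/5% CO2 → 23 nL compound in DMSO pinned → 40 h at 37 C → luminescence read at 0, 8, 16, 24, 32, 40 h.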
Assay [13] is described as follows: A CellTox Green Cytotoxicity Assay to monitor cytotoxicity in HEK293 cells - 0 hour (AID 1224869). Also: nearly all actives have a fitted effect of over 50% in size. The method in brief: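 HEK293 cells, 600/well, were preincubated 5 hours and then exposed to compounds at 37 C for up to 40 hours. A cell-impermeant cyanine dye staining dead-cell DNA was read by fluorescence at 0, 8, 16, 24, 32 and 40 h time points.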
The nature of assay [14]: qHTS RealTime-Glo MT Cell Viability Assay in HepG2 cells - 40 hour (AID 1224870). Also: nearly all actives have a fitted effect of over 50% in size. The method in brief: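 Real-time viability: cells seeded at 600 per well together with NanoLuc and cell-permeant prosubstrate, compounds added after 5 h incubation. Luminescence tracked at 0, 8, 16, 24, 32 and 40 h of exposure.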
A short description of assay [15]: qHTS assay to identify small molecule agonists of the hypoxia (HIF-1) signaling pathway - cell viability counter screen (AID 1224844; calls by dose curve; also: nearly all actives have a fitted effect of over 50% in size). The method in brief:
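HRE-bla ME-180 cells, 2,000/well in 0.5% dialyzed FBS medium, treated 17 h at 37C with compounds. Viability read in the same wells as the bla reporter, by CellTiter-Glo luminescence after 30 min at room temperature.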

A short description of assay [16]: qHTS assay to identify small molecule antagonists of the estrogen related receptor (ERR) signaling pathway from Tox21 library - cell viability counter screen (AID 1224834). Also: nearly all actives have a fitted effect of over 30% in size. The method in brief: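 ERR reporter cells, 2,000 per well, rested 6 h, then exposed to compound in DMSO for 17.5 hours at 37 C. Viability read as fluorescence after 30 min with CellTiter-Fluor.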

The nature of assay [17]: qHTS assay to identify small molecule antagonists of the estrogen related receptor signaling pathway with the pleiotropic PPARgamma coactivator (PGC) from Tox21 10K library (AID 1224841; call rule not given here). Summed up:
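PGC/ERR cell line, 2,000 cells/well, pre-incubated 6 hours at 37 C, then exposed to compounds for 18 hours at 37 C; luciferase read with One-Glo luminescence after 30 min at room temperature.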

The nature of assay [18]: qHTS assay to identify small molecule agonists of the estrogen related receptor signaling pathway with the pleiotropic PPARgamma coactivator (PGC) from Tox21 10K library (AID 1224842). Also: nearly all actives have a fitted effect of over 15% in size. Summed up:
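Luminescence from One-Glo (30 min, room temperature) measured after PGC/ERR cells had 18 h at 37 C with pinned compound (23 nL in DMSO). Cells had been seeded at 2,000 per well and pre-incubated 6 h.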

Assay [19] in a line: qHTS assay to identify small molecule agonists of the estrogen related receptor (ERR) signaling pathway from Tox21 library (AID 1224849; calls by dose curve; also: nearly all actives have a fitted effect of over 15% in size). Conditions: ERR reporter cell line, ONE-Glo luciferase, 18 h; at 92.4 µM (top of the series) unless noted. Summed up: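 ERR reporter cells (NTP line) pre-incubated 6 hours at 37 C, then exposed to compounds for 18 hours at 37 C. ONE-Glo luciferase luminescence was read after 30 minutes at room temperature.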

Assay [20] can be described thus: qHTS assay to identify small molecule antagonists of the estrogen related receptor (ERR) signaling pathway from Tox21 library (AID 1224848). Also: nearly all actives have a fitted effect of over 50% in size. Summed up:
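Reading was by luminescence 30 min after ONE-Glo addition. Before that, ERR cells at 2,000 per well had rested 6 h at 37 C/5% CO2 and then received pin-tooled compounds in DMSO for 18 h at 37 C.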
% is scaled to controls: 0 for no effect and ±100 for the full control effect.

Thyrotropin receptor (Homo sapiens), sequence (P16473 whole entry, looked up): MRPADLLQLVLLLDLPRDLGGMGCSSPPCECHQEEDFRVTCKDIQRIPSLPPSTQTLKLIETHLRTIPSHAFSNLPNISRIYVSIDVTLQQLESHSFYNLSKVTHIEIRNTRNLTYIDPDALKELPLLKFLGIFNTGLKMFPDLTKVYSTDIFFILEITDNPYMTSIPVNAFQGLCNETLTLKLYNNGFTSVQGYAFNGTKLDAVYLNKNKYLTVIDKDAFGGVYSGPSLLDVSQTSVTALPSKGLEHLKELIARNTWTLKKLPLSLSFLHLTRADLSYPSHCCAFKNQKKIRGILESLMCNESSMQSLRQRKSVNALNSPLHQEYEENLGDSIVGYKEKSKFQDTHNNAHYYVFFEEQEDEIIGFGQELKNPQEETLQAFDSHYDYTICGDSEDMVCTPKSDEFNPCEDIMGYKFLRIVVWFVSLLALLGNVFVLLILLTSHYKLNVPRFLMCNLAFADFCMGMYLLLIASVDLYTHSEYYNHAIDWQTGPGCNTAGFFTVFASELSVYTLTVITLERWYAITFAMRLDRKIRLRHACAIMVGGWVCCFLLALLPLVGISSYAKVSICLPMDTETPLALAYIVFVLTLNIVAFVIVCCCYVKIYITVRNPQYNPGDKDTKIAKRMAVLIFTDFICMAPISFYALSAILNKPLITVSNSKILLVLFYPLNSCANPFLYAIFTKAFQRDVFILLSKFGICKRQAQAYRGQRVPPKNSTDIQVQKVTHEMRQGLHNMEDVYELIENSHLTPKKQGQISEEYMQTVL
Luciferin 4-monooxygenase (Photinus pyralis), sequence (P08659 whole entry, looked up): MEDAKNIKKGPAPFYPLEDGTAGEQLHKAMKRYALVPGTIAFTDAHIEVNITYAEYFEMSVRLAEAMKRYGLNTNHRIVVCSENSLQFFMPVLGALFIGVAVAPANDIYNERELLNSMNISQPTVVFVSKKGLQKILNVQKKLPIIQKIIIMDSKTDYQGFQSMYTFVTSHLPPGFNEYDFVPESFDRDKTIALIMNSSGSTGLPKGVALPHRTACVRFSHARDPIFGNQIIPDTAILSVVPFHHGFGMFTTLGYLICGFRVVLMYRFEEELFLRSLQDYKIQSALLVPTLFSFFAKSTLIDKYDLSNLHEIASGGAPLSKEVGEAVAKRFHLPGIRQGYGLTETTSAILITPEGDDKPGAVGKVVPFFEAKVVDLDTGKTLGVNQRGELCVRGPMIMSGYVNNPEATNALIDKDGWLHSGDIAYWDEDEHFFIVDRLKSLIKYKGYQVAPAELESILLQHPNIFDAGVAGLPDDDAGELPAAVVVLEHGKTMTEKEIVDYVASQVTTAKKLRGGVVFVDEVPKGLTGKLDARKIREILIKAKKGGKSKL
Nuclear receptor subfamily 1 group I member 3 (Homo sapiens), sequence (Q14994 whole entry, looked up): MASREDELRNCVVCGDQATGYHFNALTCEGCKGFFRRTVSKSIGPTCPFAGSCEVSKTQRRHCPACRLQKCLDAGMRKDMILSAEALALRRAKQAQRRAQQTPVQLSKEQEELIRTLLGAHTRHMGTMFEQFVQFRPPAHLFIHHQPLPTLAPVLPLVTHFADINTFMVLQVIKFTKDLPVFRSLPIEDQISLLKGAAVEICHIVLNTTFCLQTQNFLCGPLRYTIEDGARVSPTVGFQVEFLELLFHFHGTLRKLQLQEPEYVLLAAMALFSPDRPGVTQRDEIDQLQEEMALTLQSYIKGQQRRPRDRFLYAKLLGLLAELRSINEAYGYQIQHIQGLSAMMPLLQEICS

Consider `O=C1OC(=O)C2C1C1(Cl)C(Cl)=C(Cl)C2(Cl)C1(Cl)Cl` (centres undefined), for which the Potency entry in [1], in assay [2], in assay [3], in assay [4], in assay [5] and in [6] was “inactive” each time. Moreover, the Potency result in assay [7], in assay [8], in assay [10], in assay [11], in assay [12] and in [13] was “inactive” in each case. Besides, the Potency entry in assay [14] is “inactive”. Also, the compound was called inactive in assay [9].

For the compound `CCN(CC)C(C)C(=O)c1ccccc1` (centres undefined), the Potency result in assay [1], in assay [2], in assay [3], in assay [4], in [5] and in assay [6] was “inactive” each time. For the same compound, the Potency entry in assay [7], in [15], in assay [8], in [10], in assay [11] and in assay [12] was “inactive” in each case. In addition, in assay [14], the Potency entry was “inactive”. Besides, the compound was classed as inactive in assay [9].

Turning to `CSc1nc(N=[N+]=[N-])nc(NC(C)C)n1`, the Potency entry in assay [1], in [2], in assay [3], in [4], in assay [6] and in assay [7] was “inactive” each time. Moreover, the Potency entry in [15], in assay [8], in assay [10], in [11], in assay [13] and in assay [14] was “inactive” each time. Moreover, in assay [5], the Potency is 54.5 µM (active). Besides, the outcome in [9] was inactive.

With `CCOC(=O)CP(=O)(OCC)OCC`, the Potency result in assay [16], in assay [2], in assay [3], in assay [6], in [17] and in [7] was “inactive” throughout. The Potency entry in [15], in assay [8], in assay [10], in assay [11], in assay [12] and in [13] was “inactive” in each case. In [14], the Potency entry is “inactive”. Besides, the call in assay [18] and in [9] was inactive. The activity change, positive = activation in [19] was 4.99%.

`O=C(Nc1ccccc1)c1ccccc1I`: the Potency result in [1], in assay [2], in assay [3], in assay [4], in assay [6] and in assay [7] was “inactive” in each case. For the same compound, the Potency entry in [15], in [8], in [11], in assay [12], in assay [13] and in [14] was “inactive” in each case. Besides, the Potency in [5] is 61.1 µM (active). Besides, the result in [9] was inactive.

Consider `O=CNC(N1CCN(C(NC=O)C(Cl)(Cl)Cl)CC1)C(Cl)(Cl)Cl` (centres undefined), for which the Potency entry in assay [1], in assay [2], in [3], in assay [4], in assay [5] and in assay [6] was “inactive” in each case. In addition, the Potency entry in assay [17], in assay [7], in assay [15], in [8], in [10] and in assay [11] was “inactive” each time. Also, the Potency result in assay [12], in [13] and in assay [14] was “inactive” throughout. The call in assay [18] and in assay [9] was inactive. For the same compound, the activity change, positive = activation in [19] was 2.23%.

In the case of `COc1ncc(F)c2nc(S(=O)(=O)Nc3c(F)cccc3F)nn12`, the Potency result in assay [1], in assay [2], in [3], in assay [4], in assay [5] and in assay [6] was “inactive” throughout. For the same compound, the Potency result in assay [7], in assay [15], in assay [8], in [10], in assay [11] and in assay [12] was “inactive” in each case. Besides, the Potency entry in [14] was “inactive”.

`CC(C)COP(=O)(OCC(C)C)OCC(C)C`: the Potency entry in assay [16], in assay [2], in assay [3], in assay [6], in assay [17] and in assay [15] was “inactive” in each case. The Potency result in assay [20], in [11], in assay [12], in assay [13] and in [14] was “inactive” each time. The call in assay [18] and in assay [9] was inactive. The activity change, positive = activation in [19] is -2.2%.

With `CCOP(=S)(OCC)Oc1nc(Cl)n(C(C)C)n1`, the Potency result in assay [16], in assay [2], in assay [3], in assay [6], in assay [7] and in [15] was “inactive” each time. Moreover, the Potency entry in [8], in assay [10], in assay [11], in assay [13] and in assay [14] was “inactive” in each case. In addition, the result in assay [9] was inactive.
